# Measured values as given in PubChem BioAssay (NCI).
# This is part of a sample that, as a whole, favours compounds with a hit. Of some 83,000 tested, about 20% had one in any assay.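 Activity criterion: percent growth below 10, measured after cells in 96-well plates were exposed to a single compound concentration for 48 hours.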 A number with no mark means an inactive call. Calls of active or inactive are those of the source.
# Tested on: EKVX NSCLC
# Experiment: NCI-60 one-dose screen, 48 h (100 = growth as untreated, 0 = no growth, -100 = all killed)
# Conditions: 10 µM
row,SMILES,growth
1,O=C(CSc1ccc(-c2ccc(Cl)cc2)nn1)Nc1ccc(Cl)c(C(F)(F)F)c1,44.3%
2,COc1cc(/C=N/NC(=O)c2ccc3nc(-c4ccc(Cl)cc4)[nH]c3c2)cc(OC)c1OC,9.25% (active)
3,COc1cnc2c(c1)C(=O)c1c-2n(CCCNCCO)c(=O)c2cc(OC)c(OC)cc12,87.9%
4,O=C(CSc1nnc(-c2c[nH]c3ccccc23)n1-c1ccccc1)Nc1ccc(C(=O)/C=C/c2cccc([N+](=O)[O-])c2)cc1,83.9%
5,NC1=NC(c2ccccc2Cl)N=C(Nc2nn[nH]n2)N1 (configuration not stated),96.2%
6,O=C1NC(=NC23CC4CC(CC(C4)C2)C3)N/C1=C\c1ccc2ncccc2n1,-22% (active)
7,COc1cccc(/C=C2\N=C(C)N(CCc3ccc(S(N)(=O)=O)cc3)C2=O)c1,95.6%
8,CC1(C)[C@@H](NCO)CC[C@]2(C)[C@H]3C(=O)C=C4[C@@H]5C[C@](C)(CO)CC[C@]5(C)CC[C@@]4(C)[C@]3(C)CC[C@@H]12,75.5%
9,CN1CCN(Cc2ccc(NC(=O)c3cncc(C#Cc4cnc5ccc(N[C@H]6CCOC6)nn45)c3)cc2C(F)(F)F)CC1,-99.4% (active)
10,N#Cc1c(NC(=O)c2ccc(C(F)(F)F)cc2C(F)(F)F)sc2c1CCC(=O)C2,-57.5% (active)
11,COc1ccccc1[C@H]1C(C(=O)c2ccc(O)cc2)C2(N[C@@H]1c1ccccc1)C(=O)Nc1ccc(Br)cc12 (some centres not stated),30%
12,CN(CCF)c1ccc(/C=C/C(=O)c2ccc(N)cc2O)cc1,93.8%
13,N#Cc1c(NC(=O)c2cccc(C(F)(F)F)c2)sc2c1CCC(O)=C2,22.8%
14,O=C(CNc1nc(-c2ccccc2)cs1)Nc1cccc([N+](=O)[O-])c1,-97.1% (active)
15,O=C1Nc2cc(Cl)ccc2/C1=C/c1ccc(OCc2ccc(Br)cc2F)cc1,-13.7% (active)
16,CC1(C)CC[C@]2(C(=O)NCCCNCCCCNCCCN)CC[C@]3(C)C(=CC[C@@H]4[C@@]5(C)Cc6c([nH]c7ccccc67)C(C)(C)[C@@H]5CC[C@]43C)[C@H]2C1,90.7%
17,COc1cc2c(cc1OC)CN(CCCCOc1cc(O)c3c(=O)cc(-c4ccccc4)oc3c1)CC2,76.6%
18,CCCn1c(=O)c2[nH]c(-c3ccc(OCc4nc5ccc(C#N)cc5[nH]4)cc3)nc2n(CCC)c1=O,80.6%
19,O=c1[nH]c2ccc(Cl)cc2cc1CSc1ccc(Nc2nccc(-c3ccc4ccccc4c3)n2)cc1,83.6%

row,SMILES,growth
1,COc1cc(C2CC(c3ccc(C)cc3)=Nc3c(N)nc(N)nc3N2)ccc1Oc1nc(Nc2ccc(F)cc2)nc(N(C)C)n1 (configuration not stated),70.1%
2,COc1cc2c3c(n(CCCNC(C)C)c(=O)c2cc1OC)-c1nc2c(cc1C3=O)OCO2,87.6%
3,CC(=O)NNc1ccc2nnc(-c3ccc(Br)cc3)n2n1,81.7%
4,Cc1ccc(-c2nc3ccc(C(=O)N=Nc4c(O)[nH]c5ccc([N+](=O)[O-])cc45)cc3[nH]2)cc1,101%
5,COc1cc(OC(F)(F)F)ccc1C(=O)Nc1sc2c(c1C#N)CCC(=O)C2,46.7%
6,COc1ccc(CN2[C@@H](C(=O)NCc3ccc(C(=O)NO)cc3)Cc3c([nH]c4ccccc34)[C@@H]2C)cc1,11.9%
7,Cc1cccc2cc(-c3cc(-c4ccccc4)nc(=S)[nH]3)c(Cl)nc12,76.5%
8,O=C(c1ccc([N+](=O)[O-])c([N+](=O)[O-])c1O)n1[nH]c(=O)c2ccccc2c1=O,66.4%
9,COc1ccc(-c2cc(-c3cc(C(=O)c4ccccc4)n4ccc(C)cc34)nc(N)c2C#N)cc1,81.2%
10,NC(=Nc1ccc(OCCCCCCCCn2ccnn2)cc1)c1ccccc1,42.7%
11,COc1ccc(C=CC(=O)c2ccc(-n3c(C)nc4c(cnn4-c4ccccc4)c3=O)cc2)cc1,42.9%
12,CCOC(=O)C1=C(N)N(c2ccc(Cl)cc2)C2=C(C(=O)CC(C)(C)C2)C1c1ccc(N2CCOCC2)cc1 (configuration not stated),74.6%
13,CC1=N/C(=C\c2ccc(N(C)C)cc2)C(=O)N1CCc1ccc(S(N)(=O)=O)cc1,95.2%
14,CC(C)(C)Nc1nc2cc(Cl)c(Cl)cc2nc1S(C)(=O)=O,58.1%
15,CO[C@H]1CSS[C@@H]1Cn1nc(-c2ccc(Oc3ccccc3)cc2)c2c(N)ncnc21,18%
16,CNC(=O)c1cc(-c2ccc(NC(=O)Nc3ccc(C)cc3)cc2)nc2cccnc12,99.4%
17,COc1cccc(-c2ccc(/C=N/NC(=O)c3[nH]c4ccc(Br)cc4c3-c3ccccc3)o2)c1,50.1%
18,COc1ccc(-c2cc(-c3cc(C(=O)c4ccc(Br)cc4)n4ccc(C)cc34)nc(N)c2C#N)cc1,89.8%
